We go through 14 compounds from PubChem BioAssay (NCATS).

Inconclusive results are not listed. Activity calls are given as the source filed them. Unless noted, calls follow the shape of the dose curve; as a rule, active = well fitted inhibition curve with a large enough effect; inconclusive = small, poorly fitted or top-dose-only effect; inactive = flat fitted curve, though single readings scatter. Peptide text beside a SMILES is read from it.

A short description of test [1]: qHTS drug screen for cell cycle checkpoint inhibitors in PARPi-resistant BRCA-mutant ovarian cancer cell lines. (AID 1963452; calls by dose curve). Particulars: PEO1/OlaR viability, CellTiter-Glo luminescence, 96 h, stronger effect = lower value. The gist of the method:
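PEO1, PEO4 and PEO1/OlaR ovarian cancer cells, 600 per well, exposed 96 h at 37C to a dilution series. Viability read by CellTiter-Glo luminescence, normalized to DMSO and empty wells; activity summarized as Z-AUC.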
For orientation: Quantitative high-throughput screening tests each substance at several concentrations.

Test [2] can be described thus: qHTS profiling for inhibitors of Plasmodium falciparum proliferation (AID 504749). Also: nearly all actives have a fitted effect of over 60% in size. Also: potency is read from the fitted curve at half-maximal effect.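 As to activity, negative = inhibition: 0% = DMSO vehicle and full inhibition = artemisinin control.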 Particulars: P. falciparum in erythrocytes, SYBR Green DNA, 72 h. In a few lines: (§1)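 SYBR Green fluorescence (ex 485 nm, em 535 nm) reports parasite DNA after 72 h compound exposure of infected red cells at 0.3% parasitemia, 2.5% hematocrit; signal normalized to 0.29 uM artemisinin and vehicle wells.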

Test [3] relates to 3D7. Described as above. Particulars: P. falciparum in erythrocytes, SYBR Green DNA, 72 h; series mostly up to 28.7 µM. In a few lines: as §1
The test system of test [4] is 7G8. The test is described as above. Particulars: P. falciparum in erythrocytes, SYBR Green DNA, 72 h; series mostly up to 28.7 µM. In a few lines:
as §1

Test [5] deals with AA1029. The test is described as above. Conditions: P. falciparum in erythrocytes, SYBR Green DNA, 72 h; series mostly up to 28.7 µM. The gist of the method: as §1
Test [6] concerns AS120. The test is described as above. Conditions: P. falciparum in erythrocytes, SYBR Green DNA, 72 h; series mostly up to 28.7 µM. The gist of the method: as §1
In test [7] the test system is ATS189. The test is described as above. Particulars: P. falciparum in erythrocytes, SYBR Green DNA, 72 h; series mostly up to 28.7 µM. The gist of the method:
as §1

Test [8] relates to ATS95. Described as above. Conditions: P. falciparum in erythrocytes, SYBR Green DNA, 72 h; series mostly up to 28.7 µM. The gist of the method: as §1
Test [9] deals with C2A. Described as above. Conditions: P. falciparum in erythrocytes, SYBR Green DNA, 72 h; series mostly up to 28.7 µM. In a few lines:
as §1

Test [10] deals with CP185. The description is as above. Conditions: P. falciparum in erythrocytes, SYBR Green DNA, 72 h; series mostly up to 28.7 µM. The gist of the method:
as §1

The test system of test [11] is CP191. The description is as above. Conditions: P. falciparum in erythrocytes, SYBR Green DNA, 72 h; series mostly up to 28.7 µM. The gist of the method:
as §1

Test [12] deals with CP192. Described as above. Particulars: P. falciparum in erythrocytes, SYBR Green DNA, 72 h; series mostly up to 28.7 µM. The gist of the method:
as §1

The test system of test [13] is CP194. The description is as above. Conditions: P. falciparum in erythrocytes, SYBR Green DNA, 72 h; series mostly up to 28.7 µM. In a few lines: as §1
Test [14] concerns CP201. The test is described as above. Particulars: P. falciparum in erythrocytes, SYBR Green DNA, 72 h; series mostly up to 28.7 µM. In a few lines: as §1
For test [15], the system named is CP203. The description is as above. Particulars: P. falciparum in erythrocytes, SYBR Green DNA, 72 h; series mostly up to 28.7 µM. The gist of the method:
as §1

Test [16] has as its system CP211. The description is as above. Particulars: P. falciparum in erythrocytes, SYBR Green DNA, 72 h; series mostly up to 28.7 µM. The gist of the method: as §1
The mark [17] stands for this setting: measured here: PEO1 parental Z-AUC.
Where [18] appears, read: at 12.8 µM (top of the series), parasite line A.
Where [19] appears, read: at 12.8 µM (top of the series), parasite line B.
The mark [20] stands for this setting: at 28.7 µM (top of the series), parasite line A.
The mark [21] stands for this setting: at 28.7 µM (top of the series), parasite line B.

With `CCc1nc(C(N)=O)c(Nc2ccc(N3CCC(N4CCN(C)CC4)CC3)c(OC)c2)nc1NC1CCOCC1`, the Z-AUC in test [1] was 1.23 (inactive); in test [1] (setting [17]), 0.97; in test [1] (measured here: PEO4 Z-AUC), 0.904.
The like results for `O=c1ccn([C@@H]2O[C@H](CO)[C@@H](O)[C@H]2O)c(=O)[nH]1` were, in that order, 1.3 (inactive), 1.05 and 0.867.
The like results for `CNC(=O)c1ccc(Nc2ncc(C(F)(F)F)c(NCc3nccnc3N(C)S(C)(=O)=O)n2)cc1` were, in that order, -0.202 (inactive), 0.488 and -0.174.
Turning to `Cc1cc(C(=O)NNCc2ccccc2)no1`, the activity, negative = inhibition is 2.34% (inactive) in test [2] (setting [18]) and -1.58% (inactive) in test [2] (setting [19]). For the same compound, the Potency entry in test [3], in test [4], in test [5], in [6], in test [7] and in test [8] was “inactive” each time. Besides, the Potency entry in test [9], in [10], in [11], in test [12], in test [13] and in test [14] was “inactive” each time. Moreover, the Potency entry in test [15] and in test [16] was “inactive” throughout.
With `O=C(COc1ccc(Cl)cc1)OCCNC12CC3CC(CC(C3)C1)C2`, the activity, negative = inhibition in test [2] (setting [20]) was 9.51% (inactive); in [2] (setting [21]) it was 10.7% (inactive). Also, the Potency entry in [3], in test [4], in [5], in test [6], in [7] and in [8] was “inactive” throughout. For the same compound, the Potency result in [9], in test [10], in test [11], in test [12], in [13] and in test [14] was “inactive” each time. In addition, the Potency entry in test [16] was “inactive”.
Regarding `CC(=O)N[C@@H](CC(=O)O)C(=O)N[C@@H](CCC(=O)O)C(=O)O` (Ac-Asp-Glu-OH), the activity, negative = inhibition is 24.6% (inactive) in test [2] (setting [20]) and 14.8% (inactive) in test [2] (setting [21]). The Potency result in [3], in test [4], in test [5], in [6], in test [7] and in [8] was “inactive” in each case. The Potency result in [9], in [10], in test [11], in test [12], in test [13] and in test [14] was “inactive” in each case. The Potency result in test [15] and in test [16] was “inactive” each time.
For the compound `O=C(O)c1cc(O)c2c(c1)[O][Bi][O]2`, the values for the activity, negative = inhibition in test [2] (setting [20]) and in test [2] (setting [21]) were -9.75% (inactive) and 14.4% (inactive), respectively. Besides, the Potency result in test [3], in [4], in [5], in test [6], in test [7] and in test [8] was “inactive” each time. Further, the Potency entry in test [9], in test [10], in test [11], in [12], in test [13] and in [14] was “inactive” each time. The Potency result in [16] was “inactive”.
In the case of `CC[N+](C)(C)Cc1ccccc1Br`, the figures for the activity, negative = inhibition in [2] (setting [18]) and in test [2] (setting [19]) were 3.25% (inactive) and 6.79% (inactive), respectively. Further, the Potency result in test [3], in [4], in test [5], in test [6], in test [7] and in test [8] was “inactive” in each case. Also, the Potency result in [9], in [10], in [11], in [12], in test [13] and in test [14] was “inactive” each time. Also, in [16], the Potency entry is “inactive”.
`CC(O)CO` (configuration not stated): the activity, negative = inhibition in test [2] (setting [20]) was 8.15% (inactive); in [2] (setting [21]), 7.84% (inactive). Also, the Potency entry in [3], in test [4], in test [5], in test [6], in test [7] and in [8] was “inactive” each time. Besides, the Potency entry in [9], in test [10], in test [11], in test [12], in test [13] and in test [14] was “inactive” in each case. For the same compound, in [16], the Potency entry is “inactive”.
As to `CCN(CC)Cc1cc(Nc2ccnc3cc(Cl)ccc23)ccc1O`, the Potency in [2] (parasite line A) is 35.5 nM (active); in [2] (parasite line B), 39.8 nM (active); in test [3], 28.2 nM (active); in [4], 35.5 nM (active); in [5], 63.1 nM (active); in test [6] it was 44.7 nM (active). The Potency in test [7] was 141 nM (active); in test [8], 63.1 nM (active); in test [9] it was 56.2 nM (active); in test [10], 63.1 nM (active); in test [11], 39.8 nM (active); in test [12], 161 nM (active). Also, the Potency in test [13] is 128 nM (active); in test [14], 90.7 nM (active); in [16], 64.2 nM (active).
Consider `CCCC(=O)O[C@]1(C(=O)CCl)[C@H](C)C[C@@H]2[C@H]3CCC4=CC(=O)C=C[C@]4(C)[C@@]3(F)C(=O)C[C@@]21C`, for which the Potency in test [2] (parasite line A) was 1410 nM (active); in test [2] (parasite line B), 2240 nM (active); in [3], 2510 nM (active); in [4] it was 2510 nM (active); in test [5] it was 2820 nM (active); in [6] it was 3160 nM (active). Besides, the Potency is 2820 nM (active) in test [7]; 3550 nM (active) in test [8]; 3550 nM (active) in test [9]; 3160 nM (active) in test [10]; 891 nM (active) in test [11]; 4780 nM (active) in test [12]. Also, the Potency in test [13] was 3010 nM (active); in test [14] it was 3790 nM (active); in test [16] it was 1510 nM (active).
Regarding `C=CCSSSCC=C`, the results for the activity, negative = inhibition in test [2] (setting [20]) and in test [2] (setting [21]) were 1.87% (inactive) and 3.6% (inactive), respectively. Moreover, the Potency result in [3], in test [4], in [5], in test [6], in test [7] and in test [8] was “inactive” throughout. In addition, the Potency result in [9], in test [10], in [11], in test [12], in test [13] and in test [14] was “inactive” in each case. Also, the Potency entry in test [16] was “inactive”.
Regarding `CCCCC/C=C\C/C=C\CCCCCCCC(=O)O`, the activity, negative = inhibition is 6.83% (inactive) in [2] (setting [20]) and 5.9% (inactive) in test [2] (setting [21]). Also, the Potency result in test [3], in [4], in test [5], in [6], in [7] and in [8] was “inactive” each time. In addition, the Potency result in [9], in test [10], in test [11], in test [12], in [13] and in test [14] was “inactive” throughout. For the same compound, the Potency result in test [16] was “inactive”.
With `Cc1ccccc1`, the activity, negative = inhibition in test [2] (setting [20]) was 1.71% (inactive); in test [2] (setting [21]), 0.119% (inactive). Also, the Potency entry in [3], in [4], in [5], in test [6], in test [7] and in [8] was “inactive” throughout. The Potency entry in test [9], in test [10], in test [11], in [12], in test [13] and in [14] was “inactive” in each case. Further, the Potency entry in test [15] and in test [16] was “inactive” throughout.
